# Measurements taken from PubChem BioAssay (Tox21).
# Inconclusive results are not listed. A call without a number means that no potency is given here. Some structures have more than one record in an assay (separate samples or runs), and their calls can disagree. Active and inactive are the calls of the source. Calls follow the shape of the dose curve; as a rule, active = well fitted activation curve with a large enough effect in the repeat runs; inconclusive = weak or mixed curves; inactive = flat fitted curve, though single readings scatter.
# Assay: Caspase-3/7 induction in HepG2 cells by small molecules, qHTS assay (AID 1346978); also: nearly all actives have a fitted effect of over 15% in size
# Settings: HepG2 caspase-3/7 activation, Caspase-Glo luminescence, 17 h; series mostly up to 92.4 µM
# From the text: National Center for Advancing Translational Sciences [NCATS] NIH Chemical Genomics Center [NCGC] U.S. Environmental Protection Agency [EPA] National Institutes of Environmental Health Sciences [NIEHS] National Toxicology Program [NTP] Assay overview: Apoptosis is a process of programmed cell death and plays a central role in the development of multicellular organisms. It is a highly regulated process and induces cell death by activating caspases, which are the members of cysteine aspartic acid-specific protease (caspase) family. Caspases involved in apoptosis are classified by their mechanism of action as initiator caspases (caspase-2, -8, -9 and -10) and executioner caspases (caspase-3, -6, and -7). Inhibition of apoptosis results in number of cancers, autoimmune diseases, inflammatory diseases and viral infection. To identify small molecule compounds that induce apoptosis, a homogeneous, luminescent Caspase-Glo 3/7 assay was used. Wild type HepG2 cells were used to screen Tox21 libraries for identifying caspase-3/7 activity inducers.
# Assay Protocol Summary: HepG2 cells were dispensed at 2,000 per well in 5uL of culture medium into white solid bottom 1536-well plates (Corning Life Sciences, Corning, NY) using a Multidrop Combi (Thermo Scientific, Waltham, MA) dispenser. The assay plates were incubated at 37 C and 5% CO2 for 5hr, and then 23nL of compounds dissolved in DMSO and positive control were transferred using a Pintool station (Wako, San Diego, CA). The assay plates were incubated at 37C and 5% CO2 for 17hr. For caspase-3/7 activity read, 4uL of Caspase-Glo 3/7 reagent (Promega Corporation, Madison, WI) was added to each well of the assay plates using Flying Reagent Dispenser (FRD, Aurora Discovery, San Diego, CA) and incubated the assay plates at room temperature for 30min. The luminescence signal was quantified using a ViewLux plate reader (Perkin Elmer, Shelton, CT).
# Potency is read from the fitted curve at half-maximal effect.
row,Structure (SMILES),Potency
1,C=CC[N+](C)(C)CC=C,inactive
2,O=C(O)CCCCCCCCC(=O)O,inactive
3,CC(=O)OCc1ccccc1,inactive
4,CC(=O)OC1CC(C)OC(C)O1 (stereo not given),inactive
5,O=C(OCC1CCC2OC2C1)C1CCC2OC2C1 (stereo not given),inactive
6,CC1(C)CC(N)CC(C)(CN)C1 (stereo not given),inactive
7,COc1ccc(CCC(C)=O)cc1,inactive
8,CNC(=O)Oc1ccc2c(c1)[C@]1(C)CCN(C)[C@@H]1N2C,inactive
9,CC(C)OP(=O)(CP(=O)(OC(C)C)OC(C)C)OC(C)C,inactive
10,OCc1cccc(Oc2ccccc2)c1,inactive
11,CC(C)CCCCCCCOC(=O)CCCCC(=O)OCCCCCCCC(C)C,inactive
12,CC(O)CC(C)(C)O (stereo not given),inactive
13,CCCCCCCC=O,inactive
14,C=C(C)C(=O)OCC(C)C,55.2 µM (active) and inactive
15,CCOC(=O)c1ccc(N)cc1,inactive
16,C=CC(=O)OCCC(=O)O,inactive
17,CC(C)(C)c1cc(Cc2cc(C(C)(C)C)c(O)c(C(C)(C)C)c2)cc(C(C)(C)C)c1O,inactive
18,CCNc1ccccc1,inactive
19,O=C1C(c2[nH]c3ccccc3c2O)=Nc2ccccc21,inactive
20,CCCCCCCCCCO,inactive

row,Structure (SMILES),Potency
1,NCCNCCN,inactive
2,O=C(O)c1cc2ccccc2cc1O,inactive
3,CC(C)OC(=O)COc1ccc(Cl)cc1Cl,inactive
4,O=C1c2ccccc2CCc2ccccc21,inactive
5,NCCCCCCN,inactive
6,OCc1ccccc1,inactive
7,CCCCCC(=O)O,inactive
8,CCOCCOCCOCCO,inactive
9,C=CC(C)CCCC(C)(C)O (stereo not given),inactive
10,O=C(O)c1ccc(S(=O)(=O)N(Cl)Cl)cc1,inactive
11,CNC(=S)N(C)C,inactive
12,O=S(=O)(O)c1ccccc1,inactive
13,Brc1ccc(Br)c(Br)c1,inactive
14,COc1ccc(OC)cc1,inactive
15,COc1cc(OC)c(C(=O)CCCN2CCCC2)c(OC)c1,inactive
16,C=Cc1ccc(C)cc1,inactive
17,C[C@]12CCC(=O)C=C1CC[C@@H]1[C@@H]2[C@@H](O)C[C@@]2(C)[C@H]1CC[C@]2(O)C(=O)CO,inactive
18,CC(CCO)CC(C)(C)C (stereo not given),inactive
19,O=S(=O)(O)c1ccc(N=Nc2c(O)ccc3cc(S(=O)(=O)O)ccc23)cc1,inactive
20,Cc1ccc(S(=O)(=O)N=C=O)cc1,inactive
